34 targets from the supplement of paper PMC10849652 can be followed below.

The full data set covers some 7,900 targets. This sample favours those with a hit. About 0.6% of all pairs of compound and target were hits. Unmarked numbers belong to inactive results.

Sequence of UniProt Q92696 (Q92696 whole entry, looked up): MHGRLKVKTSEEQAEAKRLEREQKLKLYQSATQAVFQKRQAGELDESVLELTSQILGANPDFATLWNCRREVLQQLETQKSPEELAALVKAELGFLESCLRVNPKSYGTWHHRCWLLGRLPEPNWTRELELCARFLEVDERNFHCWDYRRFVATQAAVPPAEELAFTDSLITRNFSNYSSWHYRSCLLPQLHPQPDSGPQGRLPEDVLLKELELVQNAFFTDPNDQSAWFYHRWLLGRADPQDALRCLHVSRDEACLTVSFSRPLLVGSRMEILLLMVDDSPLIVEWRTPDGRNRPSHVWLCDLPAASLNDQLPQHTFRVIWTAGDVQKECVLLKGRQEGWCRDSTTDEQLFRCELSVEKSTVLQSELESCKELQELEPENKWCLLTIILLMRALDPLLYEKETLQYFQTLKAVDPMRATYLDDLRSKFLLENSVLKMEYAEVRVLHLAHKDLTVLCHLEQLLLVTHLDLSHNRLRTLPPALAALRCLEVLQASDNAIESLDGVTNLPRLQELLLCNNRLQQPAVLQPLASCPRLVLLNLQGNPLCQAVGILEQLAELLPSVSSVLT
Sequence of UniProt Q9Y6Y8 (Q9Y6Y8 whole entry, looked up): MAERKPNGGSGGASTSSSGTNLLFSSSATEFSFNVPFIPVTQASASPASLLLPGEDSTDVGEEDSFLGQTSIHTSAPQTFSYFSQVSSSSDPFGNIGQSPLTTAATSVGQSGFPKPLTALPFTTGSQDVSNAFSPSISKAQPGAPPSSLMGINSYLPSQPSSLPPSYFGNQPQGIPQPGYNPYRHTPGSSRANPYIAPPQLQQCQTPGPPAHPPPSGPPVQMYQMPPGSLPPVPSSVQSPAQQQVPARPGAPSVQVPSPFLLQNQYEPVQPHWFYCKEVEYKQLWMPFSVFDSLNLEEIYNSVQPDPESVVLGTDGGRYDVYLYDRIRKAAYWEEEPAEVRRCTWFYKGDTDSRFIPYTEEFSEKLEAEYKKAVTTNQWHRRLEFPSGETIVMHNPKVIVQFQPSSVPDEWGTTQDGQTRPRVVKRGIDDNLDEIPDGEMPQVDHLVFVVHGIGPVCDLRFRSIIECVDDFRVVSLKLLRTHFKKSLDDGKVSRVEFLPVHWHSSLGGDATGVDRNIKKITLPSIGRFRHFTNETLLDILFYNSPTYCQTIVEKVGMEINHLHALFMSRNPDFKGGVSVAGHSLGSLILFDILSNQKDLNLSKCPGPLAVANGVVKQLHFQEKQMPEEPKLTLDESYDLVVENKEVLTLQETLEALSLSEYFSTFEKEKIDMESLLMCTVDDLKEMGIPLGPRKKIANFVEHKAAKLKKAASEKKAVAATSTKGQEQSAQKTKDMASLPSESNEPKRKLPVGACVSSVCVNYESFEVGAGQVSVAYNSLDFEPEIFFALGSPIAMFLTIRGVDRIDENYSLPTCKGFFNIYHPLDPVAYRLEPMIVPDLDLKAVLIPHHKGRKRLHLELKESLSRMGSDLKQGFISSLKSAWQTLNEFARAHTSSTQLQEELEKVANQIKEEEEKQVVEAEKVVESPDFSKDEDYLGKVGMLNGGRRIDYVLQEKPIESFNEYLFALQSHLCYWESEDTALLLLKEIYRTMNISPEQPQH
Sequence of UniProt Q8IZE3 (Q8IZE3 whole entry, looked up): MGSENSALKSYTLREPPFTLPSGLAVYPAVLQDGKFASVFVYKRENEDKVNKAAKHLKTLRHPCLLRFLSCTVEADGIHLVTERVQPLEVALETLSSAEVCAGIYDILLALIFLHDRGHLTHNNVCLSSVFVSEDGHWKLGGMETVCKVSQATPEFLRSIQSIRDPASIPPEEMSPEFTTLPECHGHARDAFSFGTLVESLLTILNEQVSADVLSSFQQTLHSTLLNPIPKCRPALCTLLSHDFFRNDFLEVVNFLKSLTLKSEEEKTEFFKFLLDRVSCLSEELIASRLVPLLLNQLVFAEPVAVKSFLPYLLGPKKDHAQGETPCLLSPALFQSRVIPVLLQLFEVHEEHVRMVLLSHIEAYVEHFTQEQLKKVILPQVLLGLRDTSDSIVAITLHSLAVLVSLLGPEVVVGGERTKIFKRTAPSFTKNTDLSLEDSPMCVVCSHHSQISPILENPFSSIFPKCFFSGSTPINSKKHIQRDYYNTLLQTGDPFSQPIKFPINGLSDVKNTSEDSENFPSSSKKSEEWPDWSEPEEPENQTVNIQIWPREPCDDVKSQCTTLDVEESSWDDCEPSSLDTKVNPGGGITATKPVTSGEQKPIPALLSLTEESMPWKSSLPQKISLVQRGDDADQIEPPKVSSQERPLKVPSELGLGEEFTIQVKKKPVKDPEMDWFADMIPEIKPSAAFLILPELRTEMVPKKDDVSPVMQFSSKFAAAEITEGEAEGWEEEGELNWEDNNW
Sequence of UniProt P51148 (P51148 whole entry, looked up): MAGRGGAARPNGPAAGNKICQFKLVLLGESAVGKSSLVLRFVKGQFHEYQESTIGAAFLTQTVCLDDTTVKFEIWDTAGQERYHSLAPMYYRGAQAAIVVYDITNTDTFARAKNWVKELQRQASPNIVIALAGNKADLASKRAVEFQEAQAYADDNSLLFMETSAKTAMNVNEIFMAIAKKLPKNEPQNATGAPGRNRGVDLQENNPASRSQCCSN
Sequence of UniProt Q15349 (Q15349 whole entry, looked up): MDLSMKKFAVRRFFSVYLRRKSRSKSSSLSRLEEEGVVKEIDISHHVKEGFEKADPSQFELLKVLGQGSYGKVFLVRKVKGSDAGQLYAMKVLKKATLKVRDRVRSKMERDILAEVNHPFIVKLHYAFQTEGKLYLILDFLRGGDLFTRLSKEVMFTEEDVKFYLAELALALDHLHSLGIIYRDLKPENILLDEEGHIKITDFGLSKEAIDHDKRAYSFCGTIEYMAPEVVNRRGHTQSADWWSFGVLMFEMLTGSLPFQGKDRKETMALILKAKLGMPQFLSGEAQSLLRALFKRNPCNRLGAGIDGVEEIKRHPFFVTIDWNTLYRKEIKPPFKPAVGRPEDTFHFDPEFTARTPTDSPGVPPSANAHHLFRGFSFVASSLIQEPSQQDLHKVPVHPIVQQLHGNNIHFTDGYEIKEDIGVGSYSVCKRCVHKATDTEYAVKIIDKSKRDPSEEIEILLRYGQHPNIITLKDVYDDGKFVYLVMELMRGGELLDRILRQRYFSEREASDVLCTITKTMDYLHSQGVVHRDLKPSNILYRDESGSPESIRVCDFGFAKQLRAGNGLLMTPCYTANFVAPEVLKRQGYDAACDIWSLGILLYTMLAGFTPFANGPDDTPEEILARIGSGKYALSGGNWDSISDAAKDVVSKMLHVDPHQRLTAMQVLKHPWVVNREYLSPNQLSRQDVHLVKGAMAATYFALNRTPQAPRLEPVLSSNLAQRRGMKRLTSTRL
Sequence of UniProt Q13464 (Q13464 whole entry, looked up): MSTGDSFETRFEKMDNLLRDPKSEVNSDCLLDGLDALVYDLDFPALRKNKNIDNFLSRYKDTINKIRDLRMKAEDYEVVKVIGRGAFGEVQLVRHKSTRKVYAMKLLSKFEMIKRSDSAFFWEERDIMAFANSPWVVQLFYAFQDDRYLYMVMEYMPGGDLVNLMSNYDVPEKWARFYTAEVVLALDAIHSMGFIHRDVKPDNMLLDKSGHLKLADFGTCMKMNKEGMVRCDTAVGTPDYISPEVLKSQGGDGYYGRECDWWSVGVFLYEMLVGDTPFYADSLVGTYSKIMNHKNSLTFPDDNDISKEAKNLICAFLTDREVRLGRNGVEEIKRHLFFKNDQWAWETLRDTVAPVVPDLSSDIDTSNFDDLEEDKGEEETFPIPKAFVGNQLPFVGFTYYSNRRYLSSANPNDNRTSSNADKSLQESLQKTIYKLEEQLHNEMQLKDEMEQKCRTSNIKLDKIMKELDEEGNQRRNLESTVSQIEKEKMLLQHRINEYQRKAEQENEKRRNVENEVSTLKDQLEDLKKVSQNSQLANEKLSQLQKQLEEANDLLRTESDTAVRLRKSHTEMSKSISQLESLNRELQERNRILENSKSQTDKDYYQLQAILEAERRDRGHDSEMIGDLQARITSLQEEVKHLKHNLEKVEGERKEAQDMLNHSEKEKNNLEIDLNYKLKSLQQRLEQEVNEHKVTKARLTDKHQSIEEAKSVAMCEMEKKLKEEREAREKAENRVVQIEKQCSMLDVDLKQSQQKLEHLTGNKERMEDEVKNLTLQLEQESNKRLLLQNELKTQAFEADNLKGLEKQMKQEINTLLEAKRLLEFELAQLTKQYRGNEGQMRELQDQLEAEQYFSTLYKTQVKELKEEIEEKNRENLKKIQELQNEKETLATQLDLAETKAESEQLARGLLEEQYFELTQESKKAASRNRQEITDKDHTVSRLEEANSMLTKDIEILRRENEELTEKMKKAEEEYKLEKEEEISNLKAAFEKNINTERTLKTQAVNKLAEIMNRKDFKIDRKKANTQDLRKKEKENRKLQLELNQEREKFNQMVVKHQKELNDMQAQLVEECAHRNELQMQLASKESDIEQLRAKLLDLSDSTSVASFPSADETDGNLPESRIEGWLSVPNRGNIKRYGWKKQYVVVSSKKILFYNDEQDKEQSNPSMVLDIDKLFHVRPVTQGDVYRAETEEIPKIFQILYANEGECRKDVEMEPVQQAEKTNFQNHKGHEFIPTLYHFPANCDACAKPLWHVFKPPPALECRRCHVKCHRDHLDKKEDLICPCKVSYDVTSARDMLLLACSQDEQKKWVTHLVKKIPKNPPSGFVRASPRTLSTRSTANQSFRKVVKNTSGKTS
Sequence of UniProt Q5RL73 (Q5RL73 whole entry, looked up): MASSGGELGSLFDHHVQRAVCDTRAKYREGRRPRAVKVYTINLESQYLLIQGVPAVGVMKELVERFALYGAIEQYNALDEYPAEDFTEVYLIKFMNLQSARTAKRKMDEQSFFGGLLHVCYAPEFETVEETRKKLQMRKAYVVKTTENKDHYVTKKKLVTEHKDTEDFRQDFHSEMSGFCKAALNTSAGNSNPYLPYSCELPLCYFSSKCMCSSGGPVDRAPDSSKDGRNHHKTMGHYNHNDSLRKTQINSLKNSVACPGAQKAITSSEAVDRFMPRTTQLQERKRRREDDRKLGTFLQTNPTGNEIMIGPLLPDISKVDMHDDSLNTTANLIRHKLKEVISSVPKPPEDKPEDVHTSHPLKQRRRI

Compound in the test: C1=CC2=C(C=CC(=C2)/C=C\3/C(=O)NC(=NCC4=CC=CS4)S3)N=C1
Put plainly: log2 fold change, soluble protein after heating vs DMSO (PISA); higher = thermal stabilisation; K562 cells, 10 uM, 30 min; active = over 0.2 and 3.5 SD of the protein, either way, in both replicates (recomputed). Put shortly:
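Quantification of soluble protein used TMTpro 16plex LC-MS/MS, with channel sums equalised. Samples were the supernatant after 21,000xg for 90 min of pooled aliquots from K562 cells (2×10^6 cells/mL) treated with 10 μM compound for 30 min, heated for 3 min over 48°C-58°C, and extracted in PBS with 0.5% NP-40 at 4°C. Values, from duplicates, describe thermal stability against control samples on a log2 fold-change scale.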
Turning to RPS3 (UniProt P23396), the log2 fold change was -0.026.

Regarding SDHC (UniProt Q99643), the log2 fold change is -0.013.

For the target REL (UniProt Q04864), the log2 fold change is 0.024.

As for SERINC1 (UniProt Q9NRX5), the log2 fold change is -0.026.

Regarding RPS9 (UniProt P46781), the log2 fold change was -0.069.

Regarding RPS27A (UniProt P62979), the log2 fold change is -0.136.

As to RPS18 (UniProt P62269), the log2 fold change was -0.037.

As to RBM33 (UniProt Q96EV2), the log2 fold change was 0.

Take SEC23IP (UniProt Q9Y6Y8): the log2 fold change is 0.028.

For RRAGB (UniProt Q5VZM2), the log2 fold change was -0.13.

With RPS16 (UniProt P62249), the log2 fold change was -0.075.

On to RPS4X (UniProt P62701), for which the log2 fold change is -0.042.

As for RABGGTA (UniProt Q92696), the log2 fold change is 0.063.

On to RSL1D1 (UniProt O76021), for which the log2 fold change is -0.054.

Regarding ROR2 (UniProt Q01974), the log2 fold change was 0.02.

Take SEC16A isoform 5 (UniProt O15027): the log2 fold change is 0.153.

On to RETSAT (UniProt Q6NUM9), for which the log2 fold change was 0.052.

Take RAB5C isoform 2 (UniProt P51148): the log2 fold change is -0.083.

With RSF1 (UniProt Q96T23), the log2 fold change was 0.039.

As to SCAMP2 (UniProt H3BUB6), the log2 fold change is 0.372.

Regarding RSRC2 (UniProt Q7L4I2), the log2 fold change was -0.05.

In the case of RAB5IF isoform 5 (UniProt Q9BUV8), the log2 fold change is -0.061.

Regarding RGS10 (UniProt O43665), the log2 fold change is -0.03.

Regarding ROCK1 (UniProt Q13464), the log2 fold change is 0.199.

As to SCYL3 isoform 2 (UniProt Q8IZE3), the log2 fold change is 0.068.

Regarding SCAF11 (UniProt Q99590), the log2 fold change was -0.134.

For RCC1 isoform 2 (UniProt P18754), the log2 fold change is 0.105.

Turning to RPS6KA2 isoform 2 (UniProt Q15349), the log2 fold change is 0.07.

In the case of RNASET2 (UniProt O00584), the log2 fold change was 0.012.

Turning to RBM48 isoform 2 (UniProt Q5RL73), the log2 fold change was 0.053.

With RPS3A (UniProt P61247), the log2 fold change is -0.039.

For the target RRP9 (UniProt O43818), the log2 fold change was -0.042.

Regarding SASH1 (UniProt O94885), the log2 fold change is -0.104.

As to RIPK1 (UniProt Q13546), the log2 fold change is 0.068.
